What all share (details): treatment time: 24 h
In test [1] the test system is A549-ACTB-RAB5A. Put plainly: lowest phenotypically active concentration; higher = less potent. Put shortly: (§1)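 The reporter lines, fifteen in total and built by gene editing in A549, HepG2 and WPMY1 cells, used BFP for segmentation alongside GFP and RFP/FusionRed markers. Each was treated at 0.3, 1, 3 or 9 µM for 24 h in four wells and then imaged live, with live-cell features normalised to solvent control wells. Deviation meant ≥3 of 4 wells beyond the 95th percentile of control Euclidean distances; reproducibility meant a median replicate Pearson correlation above the 95th percentile of non-replicates. Only conditions meeting both were scored as phenotypically active.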

The test system of test [2] is A549-GM130-SQSTM1. The description is as above. The procedure, abridged:
as §1

In test [3] the test system is A549-TUBA1B-RELA. The test is described as above. The procedure, abridged: as §1
Test [4] has as its system A549-ACTB-RAB5A. The test can be described thus: phenotypically active (imaging signature differs from DMSO and reproducible) at any of 0.3-9 uM (binary (1 = active, 0 = inactive)); higher = active. The procedure, abridged:
as §1

Test [5] concerns A549-CANX-COX4. Described as above. The procedure, abridged: as §1
In test [6] the test system is A549-GM130-SQSTM1. The description is as above. Put shortly:
as §1

The subject of test [7] is A549-TP53BP1-CLTA. The test is described as above. Put shortly: as §1
The subject of test [8] is A549-TUBA1B-RELA. The test is described as above. The procedure, abridged:
as §1

Test [9] has as its system HepG2-ACTB-RAB5A. The test is described as above. The procedure, abridged: as §1
For test [10], the system named is HepG2-CANX-COX4. The description is as above. The procedure, abridged: as §1
Test [11] deals with HepG2-GM130-SQSTM1. The test is described as above. Put shortly: as §1
In test [12] the test system is HepG2-TP53BP1-CLTA. Described as above. The procedure, abridged: as §1
The test system of test [13] is HepG2-TUBA1B-RELA. The description is as above. The procedure, abridged: as §1
Test [14] deals with WPMY1-ACTB-RAB5A. Described as above. The procedure, abridged:
as §1

Test [15] relates to WPMY1-CANX-COX4. The test is described as above. Put shortly: as §1
The subject of test [16] is WPMY1-GM130-SQSTM1. The test is described as above. The procedure, abridged:
as §1

Test [17] concerns WPMY1-TP53BP1-CLTA. Described as above. The procedure, abridged: as §1
The subject of test [18] is WPMY1-TUBA1B-RELA. Described as above. The procedure, abridged: as §1
The subject of test [19] is WPMY1-CANX-COX4. Put plainly: lowest phenotypically active concentration; higher = less potent. Put shortly:
as §1

The structures appear in SMILES notation. Counter-ions that a name gives are not always drawn.

As to `c1ccc(CN(CC2=NCCN2)c2ccccc2)cc1` [antazoline], the “lowest phenotypically active concentration” value in test [1] stood at 3 µM; in test [2], 9 µM; in [3] it was 9 µM. Moreover, the phenotypically active in test [4] was 1 (active); in test [5] it was 0 (inactive); in [6], 1 (active); in [7], 0 (inactive); in [8], 1 (active); in [9] it was 0 (inactive). The phenotypically active in test [10], in test [11], in test [12], in test [13], in [14] and in test [15] was 0 (inactive) each time. Moreover, the phenotypically active in [16], in [17] and in test [18] was 0 (inactive) each time.
Turning to `COc1cc2ncnc(Nc3ccc(Cl)cc3F)c2cc1OC`, the “lowest phenotypically active concentration” value came out at 9 µM in test [1], 3 µM in test [2] and 3 µM in test [3]. Further, the phenotypically active is 1 (active) in test [4]; 0 (inactive) in test [5]; 1 (active) in test [6]; 1 (active) in [7]; 1 (active) in [8]; 0 (inactive) in test [9]. Further, the phenotypically active in test [10], in test [11], in test [12], in test [13], in [14] and in test [15] was 0 (inactive) each time. Moreover, the phenotypically active in [16], in test [17] and in test [18] was 0 (inactive) each time.
Turning to `Cn1cc(C2=C(c3ccc(Cl)cc3Cl)C(=O)NC2=O)c2ccccc21`, the “lowest phenotypically active concentration” value is 1 µM in test [1], at most 0.3 µM in [2], 1 µM in test [3] and 1 µM in [19]. Moreover, the phenotypically active in test [4] is 1 (active); in test [5], 0 (inactive); in test [6] it was 1 (active); in test [7], 1 (active); in test [8] it was 1 (active); in [9], 0 (inactive). Further, the phenotypically active was 0 (inactive) in [10]; 1 (active) in test [11]; 1 (active) in test [12]; 0 (inactive) in [13]; 0 (inactive) in test [14]; 1 (active) in test [15]. Moreover, the phenotypically active was 1 (active) in test [16], 1 (active) in [17] and 0 (inactive) in test [18].
Consider `Cc1ccc(NC(=O)c2cccc(N(C)C)c2)cc1NC(=O)c1ccc(O)cc1`, for which the “lowest phenotypically active concentration” value in test [1], in test [2] and in test [3] was 3 µM each time. The phenotypically active in [4] is 1 (active); in [5] it was 0 (inactive); in test [6], 1 (active); in [7], 1 (active); in test [8], 1 (active); in test [9], 0 (inactive). Further, the phenotypically active was 0 (inactive) in [10]; 0 (inactive) in [11]; 0 (inactive) in test [12]; 0 (inactive) in test [13]; 1 (active) in [14]; 0 (inactive) in test [15]. The phenotypically active in test [16], in test [17] and in test [18] was 0 (inactive) each time.
For `CC(C)(C)c1ccc2cc(C#N)c(C#N)cc2c1`, the “lowest phenotypically active concentration” value in [1] and in test [2] was 3 µM throughout. The phenotypically active in test [4] was 1 (active); in test [5], 0 (inactive); in [6], 1 (active); in test [7] it was 0 (inactive); in test [8], 0 (inactive); in test [9] it was 0 (inactive). Also, the phenotypically active in test [10], in [11], in [12], in [13], in test [14] and in test [15] was 0 (inactive) each time. Moreover, the phenotypically active in [16], in test [17] and in test [18] was 0 (inactive) each time.
Take `CCOP(=O)(OCC)C(=Cc1cc(C(C)(C)C)c(O)c(C(C)(C)C)c1)P(=O)(OCC)OCC`: the “lowest phenotypically active concentration” value in [1] and in test [2] was 9 µM in each case. Also, the phenotypically active is 1 (active) in test [4]; 0 (inactive) in test [5]; 1 (active) in test [6]; 0 (inactive) in test [7]; 0 (inactive) in test [8]; 0 (inactive) in test [9]. Moreover, the phenotypically active in test [10], in [11], in test [12], in [13], in test [14] and in test [15] was 0 (inactive) in each case. Further, the phenotypically active in test [16], in test [17] and in test [18] was 0 (inactive) each time.
On to `Cn1cc(CCn2cnc(-c3cnn(C)c3)c2-c2ccc(C#N)cc2)cn1`, for which the “lowest phenotypically active concentration” value in test [1] and in [2] was 9 µM throughout. Besides, the phenotypically active in test [4] is 1 (active); in [5], 0 (inactive); in [6] it was 1 (active); in [7] it was 0 (inactive); in test [8], 0 (inactive); in test [9] it was 0 (inactive). Besides, the phenotypically active in test [10], in test [11], in test [12], in test [13], in [14] and in [15] was 0 (inactive) throughout. Further, the phenotypically active in test [16], in test [17] and in [18] was 0 (inactive) each time.
Turning to `COc1cc(OC)c2cc(-c3ccncc3)cnc2c1` [DMPQ dihydrochloride], the “lowest phenotypically active concentration” value in test [1], in test [2] and in test [19] was 9 µM each time. Also, the phenotypically active in [4] was 1 (active); in test [5] it was 0 (inactive); in [6], 1 (active); in test [7], 1 (active); in test [8], 0 (inactive); in [9], 0 (inactive). Also, the phenotypically active in test [10] is 1 (active); in test [11], 0 (inactive); in test [12], 0 (inactive); in [13], 0 (inactive); in test [14] it was 0 (inactive); in test [15], 1 (active). Besides, the phenotypically active in test [16] is 0 (inactive); in test [17] it was 1 (active); in test [18] it was 0 (inactive).
